Data on 17 compounds can be found in PubChem BioAssay (NCI).

Each structure is given as a SMILES string. The panel holds about 79,000 compounds, 15% with a hit somewhere; the sample as a whole holds those more often. Unmarked numbers belong to inactive results. Activity calls are given as the source filed them. No stated cut-off is given here; in the data, active means growth inhibition above about 70%; inactive means the rest. Where a SMILES comes first, the peptide text is derived from it.

A short description of the assay: NCI Yeast Anticancer Drug Screen. Data for the cln2 rad14 strain (AID 165).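 Further: 0% = growth equal to vehicle treated cultures.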 The conditions noted are these: S. cerevisiae cln2 rad14 strain, at 50.0 µM, active compounds read high. In outline:
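Growth inhibition, relative to vehicle-treated controls, is the read-out. The test organism is a yeast strain with defined genetic alterations, cln2 rad14.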
As for `c1ccc2c(C3CO3)c3ccc4ccccc4c3cc2c1` (configuration not stated), the growth inhibition is 98.8% (active).

For the compound `O=C(NC(=O)c1c(F)cccc1F)Nc1cccc(C(F)(F)F)c1`, the growth inhibition was 6.75%. Take `CC(C)(C)CC(C)(C)[N+](=O)[O-]`: the growth inhibition was 6.85%. `CC(OC1CC(=O)CC2C(=O)C=CC(=O)C12)c1ccccc1` (configuration not stated): the growth inhibition is 20.6%. Under `Cn1cc(N=P(c2ccccc2)(c2ccccc2)c2ccccc2)c(=O)n(C)c1=O` stands 1.35%; under `O=c1[nH]cnc2ncnn12`, 19.2%; under `CCOc1c(Cl)cc(Cl)cc1C(c1ccc(Cl)cc1S(=O)(=O)O)c1cc(Cl)cc(Cl)c1OCC`, 98% (active). Under `COC(=O)C1(C)CCCC2(C)C3CC4OC4(C(C)C)CC3(O)CCC12` (configuration not stated) stands -8.4%. With `CC(=O)NC(C(=O)NC(C)C(=O)N1CCCC1C(=O)O)C(C)C` (stereo not drawn) (Ac-Val-Ala-Pro-OH; configuration not given here) the figure was 15.1%; with `Cc1cc(Br)cc(C)c1NC(=O)C(=O)C1C(=O)C(CC2C(=O)c3ccccc3C2=O)C(=O)CC1(C)C` (configuration not stated), -5.7%; with `O=C(O)c1cccc(C2=CCCC2)c1`, 10.3%. Regarding `CCC(=O)C(=O)c1ccccc1`, the growth inhibition was -2.35%. As to `CSc1c(C#N)c(N)nc2c(N=Nc3ccc(Cl)cc3)c(N)nn12`, the growth inhibition is -4.65%. With `Oc1cccc2ccc(Br)nc12` the figure was 4.9%; with `c1ccc(P(CCCP(c2ccccc2)c2ccccc2)c2ccccc2)cc1`, 38.4%. Consider `CC(C=O)C1CCCCC1` (configuration not stated), for which the growth inhibition is 7.4%. As to `O=C(OCC(Cl)(Cl)Cl)N1[C@H]2C3=C(CCC3)[C@@H]([C@H]3O[C@H]32)N1C(=O)OCC(Cl)(Cl)Cl`, the growth inhibition was 20.7%.
